Assay results reported in PubChem BioAssay (EPA / NIEHS).
Records with an inconclusive call do not appear. Activity calls are given as the source filed them. The calls were made as follows: active = hit-call score of the fitted dose curve at least 0.9, where 1 is the maximum; inconclusive = response in the unintended direction; inactive = score below 0.9.

Assays:
[1] = VALA_MIGHUV1_ScratchOnly_CellCount: Viability Assessment in the VALA Sciences human Umbilical Vein Endothelial Cell Migration (MIGHUV) Assay, Scratch Wound Inhibited Recovery (AID 2284327)
Method: VALA_MIGHUV1_ScratchOnly is a cell-based, multiplexed assay that uses umbilical vein-derived endothelial cells (HUVEC). Measurements were taken 24 hours after chemical dosing in a 96-well plate.VALA_MIGHUV1_ScratchOnly_CellCount is the one of two assay components measured from the VALA_MIGHUV1_ScratchOnly assay. It is designed to make measurements of viability, a form of viability reporter, as detected with fluorescence intensity signals by HCS Fluorescent Imaging technology. Data from the assay component VALA_MIGHUV1_ScratchOnly_CellCount was analyzed at the endpoint, VALA_MIGHUV1_ScratchOnly_CellCount, in the positive analysis fitting direction relative to DMSO as the negative control and baseline of activity. Using a type of viability reporter, loss-of-signal activity can be used to understand viability. To generalize the intended target to other relatable targets, this assay endpoint is annotated to the cell cycle intended target family, where the subfamily is cell count.
Cells were seeded on 384-well microplates (day-0) at a density of 9000 cells per well for detection of wound area recovery or 4000 cells per well for detection of beta-catenin (CTNB) immunoreactivity and incubated in Endothelial Cell Growth Medium (CAI, San Diego; catalog 211-500). After 24 hours of culture, the HUVEC plates were scratched using a custom scratch head with the Bravo liquid handling system. […]

[2] = CCTE_Mundy_HCI_iCellGluta_NOG_NeuronCount: CCTE's Neurite Outgrowth Assay in iCellGluta cells for Neuron Count, Mundy Lab (AID 2284340);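 also: cells fixed about 48 h after compound addition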
In short: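 Neuron count read by automated high-content imaging of Hoechst 33342 and betaIII-tubulin/Alexa Fluor-488 labelling in human iPSC glutamatergic neurons. Activity fitted relative to DMSO.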

[3] = CCTE_Mundy_HCI_iCellGluta_NOG_NeuriteCount: CCTE's Neurite Outgrowth Assay in iCellGluta cells for Neurite Count, Mundy Lab (AID 2284342);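 also: chemical exposure about 48 hours starting 2 hours after plating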

## COC(=O)[C@H]1[C@H]2C[C@@H]3c4[nH]c5cc(OC)ccc5c4CCN3C[C@H]2C[C@@H](OC(=O)c2cc(OC)c(OC)c(OC)c2)[C@@H]1OC
[1]
  outcome: inactive

## OCC(O)CO
[2]
  outcome: inactive
[3]
  outcome: inactive

## CC(=O)CC(c1ccccc1)c1c(O)c2ccccc2oc1=O (centres undefined)
[3]
  outcome: inactive
